Potency and affinity values are given separately. Inconclusive results are not listed. The source made the active and inactive calls.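 How the source made its calls: active means compound whose fitted half-maximal dose for signal loss lies within twice the top dose in every replicate test; inconclusive means tests disagree, or flat partial signal loss or poor fit; inactive means every test inactive, flat, rising or too weak.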
target: Endoplasmic reticulum aminopeptidase 1 (Homo sapiens) (UniProt Q9NZ08); experiment: blocking ERAP1 cleavage of leucine-AMC substrate – biochemical, fluorescence plate reader, dry powder, dose response (AID 1117292); settings: purified ERAP1, Leu-AMC fluorescence, 60 min; series mostly up to 50 µM; activity change, negative = inhibition: at the top concentration
Sequence (Q9NZ08 whole entry, looked up): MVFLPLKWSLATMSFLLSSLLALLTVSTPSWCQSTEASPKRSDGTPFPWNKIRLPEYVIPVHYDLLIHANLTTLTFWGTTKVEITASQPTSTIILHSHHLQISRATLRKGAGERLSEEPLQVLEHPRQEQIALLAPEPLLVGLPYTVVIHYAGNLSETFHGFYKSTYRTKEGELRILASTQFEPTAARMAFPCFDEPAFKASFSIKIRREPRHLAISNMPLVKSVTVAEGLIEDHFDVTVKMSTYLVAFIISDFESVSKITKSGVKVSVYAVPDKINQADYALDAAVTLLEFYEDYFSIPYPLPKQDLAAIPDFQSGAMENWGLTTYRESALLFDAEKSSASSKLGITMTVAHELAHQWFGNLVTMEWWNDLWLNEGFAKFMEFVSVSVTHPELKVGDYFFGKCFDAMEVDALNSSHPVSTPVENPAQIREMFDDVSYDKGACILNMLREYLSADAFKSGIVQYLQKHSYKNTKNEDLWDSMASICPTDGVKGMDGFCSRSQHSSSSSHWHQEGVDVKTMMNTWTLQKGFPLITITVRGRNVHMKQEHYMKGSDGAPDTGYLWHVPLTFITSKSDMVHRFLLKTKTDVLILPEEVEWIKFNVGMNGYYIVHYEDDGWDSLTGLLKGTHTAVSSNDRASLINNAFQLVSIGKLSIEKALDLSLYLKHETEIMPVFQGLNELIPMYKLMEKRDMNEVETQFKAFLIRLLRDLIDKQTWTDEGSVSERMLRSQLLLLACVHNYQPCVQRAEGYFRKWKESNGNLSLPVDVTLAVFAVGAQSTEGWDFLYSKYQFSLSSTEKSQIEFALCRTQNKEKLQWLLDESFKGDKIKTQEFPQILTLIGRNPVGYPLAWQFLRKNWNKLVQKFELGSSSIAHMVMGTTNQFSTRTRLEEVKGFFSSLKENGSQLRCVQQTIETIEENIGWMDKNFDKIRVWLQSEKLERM

Activity change, negative = inhibition, inactive:
CC(=O)N1CCN(C(=O)C2(NC(=O)Nc3ccc(F)cc3)CCCCC2)CC1 -20.7%
Cc1ccc(NC(=O)NC2(C(=O)N3CCNCC3)CCCCC2)cc1 -1.44%
CC(=O)N1CCN(C(=O)C2(NC(=O)Nc3ccccc3C(F)(F)F)CCCCC2)CC1 24.9%
O=S(=O)(Nc1cc(C(F)(F)F)ccc1N1CCCCC1)c1ccc(C(F)(F)F)cc1 9.19%
Cc1ccccc1S(=O)(=O)Nc1cc(C(F)(F)F)ccc1N1CCCCC1 8.63%
COc1ccc(C(=O)Nc2cc(C(F)(F)F)ccc2N2CCCC2)cc1S(=O)(=O)O -4.72%
COc1ccc(C(=O)Nc2cc(C(F)(F)F)ccc2N2CCCCC2)cc1S(=O)(=O)O 17.1%
COc1ccc(C(=O)Nc2cc(F)ccc2N2CCCCC2)cc1S(=O)(=O)O 25%
O=S(=O)(Nc1cc(C(F)(F)F)ccc1N1CCCCC1)c1ccccc1 -1.32%
O=S(=O)(Nc1cc(C(F)(F)F)ccc1N1CCCCC1)c1ccc(Cl)cc1 13.4%
COc1ccc(C(=O)Nc2cc(C)ccc2N2CCCCC2)cc1S(=O)(=O)O -6.98%
CC(=O)N1CCN(C(=O)C2(NC(=O)Nc3cccc(C(F)(F)F)c3)CCCCC2)CC1 2.62%
CC(=O)N1CCN(C(=O)C2(NC(=O)Nc3ccc(C)cc3)CC2)CC1 -21.3%
O=S(=O)(Nc1cc(C(F)(F)F)ccc1N1CCCCC1)c1ccc(-c2ccccc2)cc1 12.5%
CC(=O)N1CCN(C(=O)C2(NC(=O)Nc3ccc(F)cc3)CCCC2)CC1 0.022%
O=S(=O)(Nc1cc(C(F)(F)F)ccc1N1CCCCC1)c1ccc(F)cc1 17.3%
COc1ccc(C(=O)Nc2ccccc2N2CCCCC2)cc1S(=O)(=O)O 24%
COc1ccc(C(=O)Nc2cc(C(F)(F)F)ccc2N2CCOCC2)cc1S(=O)(=O)O -23.1%
Cc1ccc(NC(=O)NC2(C(=O)N3CCN(c4ccccc4)CC3)CCCCC2)cc1 4.16%
CC(=O)N1CCN(C(=O)C2(NC(=O)Nc3cccc(F)c3)CCCCC2)CC1 3.52%
Cn1cnc(S(=O)(=O)Nc2cc(C(F)(F)F)ccc2N2CCCCC2)c1 13.7%

outcome, inactive:
COc1ccc(C(=O)O)cc1S(=O)(=O)Nc1cc(C(F)(F)F)ccc1N1CCCCC1

Reference: PubChem BioAssay AID1117292 (Broad Institute, 2014)
